The other results are listed elsewhere or left out. Results filed as inconclusive are left out. Activity calls are given as the source filed them. Calls follow the shape of the dose curve; as a rule, active = well fitted inhibition curve with a large enough effect; inconclusive = small, poorly fitted or top-dose-only effect; inactive = no such curve, though single readings can be large or run the other way.
What follows are molecules tested against Lysine-specific demethylase 4E (Homo sapiens) (UniProt B2RXH2) (assay: Inhibitors of Human Jumonji Domain Containing 2E (JMJD2E): 8HQs - Round 1). Conditions: FDH-coupled NADH fluorescence (FDH is formaldehyde dehydrogenase).
Sequence of Lysine-specific demethylase 4E (Homo sapiens) (B2RXH2 1-337 limits assumed): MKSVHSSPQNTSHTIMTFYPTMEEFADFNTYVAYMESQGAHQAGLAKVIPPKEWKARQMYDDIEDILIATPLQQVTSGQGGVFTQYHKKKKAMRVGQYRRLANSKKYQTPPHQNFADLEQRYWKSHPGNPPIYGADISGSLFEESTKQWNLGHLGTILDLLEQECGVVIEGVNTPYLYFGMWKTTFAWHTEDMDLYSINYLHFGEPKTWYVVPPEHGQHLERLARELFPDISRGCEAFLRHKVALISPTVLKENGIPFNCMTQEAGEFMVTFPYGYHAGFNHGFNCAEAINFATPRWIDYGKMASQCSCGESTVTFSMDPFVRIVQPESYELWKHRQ
Description: The fine interplay among methylation states of several lysine residues on the tails of histone proteins is a major determinant of the transcriptional state of the associated DNA coding regions and is commonly referred to as the histone code. Histone lysine demethylases catalyze the removal of methyl groups from methylated lysine sidechains on histones H3 and H4, thus antagonizing the reactions catalyzed by histone lysine methyltransferases. […] In search for novel inhibitors of JMJD2E demethylase, a member of the largest set of histone demethylases belonging to the Fe(II) and 2-oxoglutarate oxygenase (2OG) superfamily, we performed a quantitative high-throughput screen (Inglese 2006) by using an assay which utilizes a trimethylated peptide substrate corresponding to a fragment of histone H3 (sequence ARKme3STGGK) with detection of the formaldehyde co-product in real time by a formaldehyde dehydrogenase (FDH) coupled reaction. FDH catalyzes oxidation of formaldehyde to formic acid with the concomitant reduction of the non-fluorescent beta-nicotinamide adenine dinucleotide hydrate (NAD+) cofactor to the fluorescent NADH co-product. This assay is a following of SAR around 8-hydroxyquinoline-based inhibitors of JMJD2E. References: Inglese, J., Auld, D., Jadhav, A., Johnson, R., Simeonov, A., Yasgar, A., Zheng, W. and Austin, C. Proc Natl Acad Sci USA 2006, 103, 11473-11478. N. R. Rose, S. S. Ng, J. Mecinovic, B. M. Lienard, S. H. Bello, Z. Sun, M. A. McDonough, U. Oppermann and C. J. Schofield, J Med Chem, 2008, 51, 7053-7056. Sakurai, M., Rose, N., Schultz, L., Quinn, A., Jadhav, A., Ng, S., Oppermann, U., Schofield, C.J. and Simeonov, A. Mol BioSystems 2009, in press. S. Michael, D. Auld, C. Klumpp, A. Jadhav, W. Zheng, N. Thorne, C. Austin, J. Inglese and A. Simeonov, Assay Drug Dev Technol, 2008, 6, 637-657. Assay Provider: Structural Genomics Consortium [SGC] Screening Center PI: Austin, C.P. Screening Center: NIH Chemical Genomics Center [NCGC]
Reagents and Controls: Ferrous ammonium sulfate, (+)-sodium L-ascorbate, beta-nicotinamide adenine dinucleotide hydrate (NAD+), Tween-20, formaldehyde dehydrogenase from P. putida (FDH), and disodium 2-oxoglutarate were from Sigma (St. Louis, MO). Black solid-bottom 384-well or 1,536-well assay plates were from Greiner Bio-One (Monroe, NC). Enzyme was supplied by Prof. Udo Oppermann, SGC-Oxford. The catalytic domain of human JMJD2E (residues 1-337) was produced as an N-terminally His6-tagged protein in E. coli, and purified by Ni-affinity chromatography and size-exclusion chromatography, and stored in HEPES 50 mM/ NaCl 500 mM pH 7.5, as reported in Rose 2008. The trimethylated histone peptide substrate ARK(me3)STGGK was synthesized and HPLC-purified by the Tufts University Core Facility (Boston, MA). Substrate solution (Sakurai 2009) contained 50 uM ARK(me3)STGGK, 0.00025 U/uL FDH, 50 uM 2-oxoglutarate, 250 uM NAD+, 1 mM ascorbate, and 10 uM ferrous ammonium sulfate. Controls and plate map: Buffer (150 mM HEPES pH 7.5 containing 0.01% Tween-20) in columns 3 and 4 as negative control (no enzyme) and 100 nM JMJD2E final concentration in columns 1,2, and 5-48. […] The plate was transferred to ViewLux imager where an initial reading using standard UV optics (Ex 340 nm, Em 450 nm) was obtained. The plate was then removed from the reader, incubated for 30 minutes at room temperature, and returned to the reader for a second fluorescence reading. […]

Potency, active:
Nc1ccc(Nc2cc(O)c3ncccc3c2)cc1 32.4 µM
Oc1c(CN2CCCC2)cc(COCc2ccccc2)c2cccnc12 5.01 µM
Oc1ccc(/C=C/c2c(F)cccc2F)c2cccnc12 8.91 µM
CC(=O)NC(c1cccs1)c1cc(Cl)c2cccnc2c1O (stereo not given) 12.9 µM
Oc1cccc2cc(-c3ccncc3)cnc12 18.2 µM

Source: PubChem BioAssay AID493212 (National Center for Advancing Translational Sciences (NCATS), 2011)
